Inconclusive results are not listed. The source made the active and inactive calls. The calls were made as follows: active = hit-call score of the fitted dose curve at least 0.9, where 1 is the maximum; inconclusive = response in the unintended direction; inactive = score below 0.9.
Molecular target: human Sirtuin 3 (SIRT3), SIRT3 (gene 23410) (UniProt Q9NTG7)
Assay: NVS_ENZ_hSIRT3: NovaScreen (NVS) Enzymatic Assay for human Sirtuin 3 (SIRT3) (AID 2283222)
Outline: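 Cell-free enzyme assay with recombinant protein and fluorescent substrate, product separated by electrophoretic mobility shift; read 1 hour after dosing. Screened in duplicate at 25 uM, then singleton concentration-response up to 50 uM; loss of signal versus DMSO.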

human Sirtuin 3 (SIRT3), SIRT3 (gene 23410), sequence (Q9NTG7 whole entry, looked up): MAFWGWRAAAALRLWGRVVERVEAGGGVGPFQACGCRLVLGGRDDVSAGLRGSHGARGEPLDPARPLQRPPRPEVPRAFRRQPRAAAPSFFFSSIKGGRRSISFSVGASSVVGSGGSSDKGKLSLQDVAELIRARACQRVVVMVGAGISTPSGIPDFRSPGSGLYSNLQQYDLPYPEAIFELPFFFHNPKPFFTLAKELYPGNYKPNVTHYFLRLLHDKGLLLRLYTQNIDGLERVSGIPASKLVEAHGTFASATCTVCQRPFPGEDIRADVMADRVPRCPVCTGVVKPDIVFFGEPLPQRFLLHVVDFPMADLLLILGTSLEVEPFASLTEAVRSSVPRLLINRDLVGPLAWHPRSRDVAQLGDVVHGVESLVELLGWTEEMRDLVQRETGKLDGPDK

SMILES | AC50 | outcome
CCCCC(C#N)(Cn1cncn1)c1ccc(Cl)cc1 (configuration not stated) | 10.4 µM (active) | –
O=C1C2CC=CCC2C(=O)N1SC(Cl)(Cl)Cl (configuration not stated) | 39.5 µM (active) | –
CCCCC(O)(Cn1cncn1)c1ccc(Cl)cc1Cl (configuration not stated) | – | inactive
CC1(C)C(C=C(Cl)Cl)C1C(=O)OC(C#N)c1cccc(Oc2ccccc2)c1 (configuration not stated) | – | inactive
Clc1nc(Cl)nc(Nc2ccccc2Cl)n1 | – | inactive

Molecular target: human Tropomyosin Receptor Kinase A (TRKA), NTRK1 (gene 4914) (UniProt P04629)
Sequence (P04629 whole entry, looked up): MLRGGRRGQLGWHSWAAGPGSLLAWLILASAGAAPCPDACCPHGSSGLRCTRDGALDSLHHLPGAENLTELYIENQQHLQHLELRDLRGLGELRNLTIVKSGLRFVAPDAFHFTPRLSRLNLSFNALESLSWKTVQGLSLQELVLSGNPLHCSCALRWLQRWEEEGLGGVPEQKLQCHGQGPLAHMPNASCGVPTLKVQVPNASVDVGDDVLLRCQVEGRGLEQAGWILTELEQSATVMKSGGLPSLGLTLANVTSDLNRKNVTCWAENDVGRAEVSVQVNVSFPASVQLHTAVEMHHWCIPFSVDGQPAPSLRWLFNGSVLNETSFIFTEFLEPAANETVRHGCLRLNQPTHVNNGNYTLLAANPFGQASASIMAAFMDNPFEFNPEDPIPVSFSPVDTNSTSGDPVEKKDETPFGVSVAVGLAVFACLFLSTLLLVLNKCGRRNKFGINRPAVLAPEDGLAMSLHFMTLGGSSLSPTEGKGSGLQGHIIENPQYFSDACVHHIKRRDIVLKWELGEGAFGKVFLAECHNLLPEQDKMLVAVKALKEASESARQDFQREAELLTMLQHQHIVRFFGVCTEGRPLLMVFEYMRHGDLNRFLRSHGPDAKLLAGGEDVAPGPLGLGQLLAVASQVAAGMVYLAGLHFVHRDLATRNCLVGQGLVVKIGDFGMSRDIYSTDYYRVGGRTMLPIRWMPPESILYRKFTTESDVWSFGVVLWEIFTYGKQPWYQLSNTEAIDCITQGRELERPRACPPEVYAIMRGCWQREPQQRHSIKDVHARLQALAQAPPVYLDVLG
Assay: NVS_ENZ_hTrkA: NovaScreen (NVS) Enzymatic Assay for human Tropomyosin Receptor Kinase A (TRKA) (AID 2283224)
Outline: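 Compounds were screened at 25 uM in duplicate, then concentration series to a 50 uM top for those meeting threshold (e.g. 30% inhibition). Enzyme was recombinant human TrkA, incubated 1 h. Product formation was quantified by fluorescence after mobility-shift separation.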

SMILES | AC50 | outcome
CCCCC(C#N)(Cn1cncn1)c1ccc(Cl)cc1 (configuration not stated) | 19.5 µM (active) | –
COC(=O)N(C(=O)N1CO[C@@]2(C(=O)OC)Cc3cc(Cl)ccc3C2=N1)c1ccc(OC(F)(F)F)cc1 | 28.7 µM (active) | –
CC(C)Nc1nc(Cl)nc(NC(C)C)n1 | – | inactive
CCCCC(O)(Cn1cncn1)c1ccc(Cl)cc1Cl (configuration not stated) | 21.9 µM (active) | –
Clc1nc(Cl)nc(Nc2ccccc2Cl)n1 | 7.05 µM (active) | –

Molecular target: human Tyrosine Protein Kinase Receptor Tie-2 (Tie2), TEK (gene 7010) (UniProt Q02763)
Sequence (Q02763 whole entry, looked up): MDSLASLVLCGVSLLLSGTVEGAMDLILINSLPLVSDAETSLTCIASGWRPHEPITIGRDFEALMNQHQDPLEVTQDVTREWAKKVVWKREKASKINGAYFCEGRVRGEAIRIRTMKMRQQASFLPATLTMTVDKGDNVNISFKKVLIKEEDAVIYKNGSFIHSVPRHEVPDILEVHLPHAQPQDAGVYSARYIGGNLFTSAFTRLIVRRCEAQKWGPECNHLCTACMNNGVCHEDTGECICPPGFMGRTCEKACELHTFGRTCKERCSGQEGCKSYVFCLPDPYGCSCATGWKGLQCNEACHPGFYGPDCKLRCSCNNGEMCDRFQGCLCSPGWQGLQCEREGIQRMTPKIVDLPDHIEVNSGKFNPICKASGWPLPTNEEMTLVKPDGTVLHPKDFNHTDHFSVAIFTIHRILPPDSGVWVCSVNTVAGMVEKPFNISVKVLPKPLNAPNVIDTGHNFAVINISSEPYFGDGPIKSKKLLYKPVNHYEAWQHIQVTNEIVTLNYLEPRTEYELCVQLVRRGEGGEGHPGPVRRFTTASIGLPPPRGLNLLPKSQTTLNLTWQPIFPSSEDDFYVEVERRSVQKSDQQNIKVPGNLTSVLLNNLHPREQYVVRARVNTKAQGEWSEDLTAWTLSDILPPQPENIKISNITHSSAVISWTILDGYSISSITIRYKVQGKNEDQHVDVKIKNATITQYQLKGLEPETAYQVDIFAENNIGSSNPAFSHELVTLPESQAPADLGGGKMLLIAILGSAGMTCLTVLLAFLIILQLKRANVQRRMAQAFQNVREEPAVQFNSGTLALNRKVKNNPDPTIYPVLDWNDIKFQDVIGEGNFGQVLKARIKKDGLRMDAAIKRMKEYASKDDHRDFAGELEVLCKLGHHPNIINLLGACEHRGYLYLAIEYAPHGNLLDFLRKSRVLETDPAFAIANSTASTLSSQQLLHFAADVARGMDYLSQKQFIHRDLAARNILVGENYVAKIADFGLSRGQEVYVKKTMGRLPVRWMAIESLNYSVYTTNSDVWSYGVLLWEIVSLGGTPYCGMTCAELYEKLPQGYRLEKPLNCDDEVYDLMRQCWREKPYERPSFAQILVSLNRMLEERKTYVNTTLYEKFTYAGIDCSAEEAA
Assay: NVS_ENZ_hTie2: NovaScreen (NVS) Enzymatic Assay for human Tyrosine Protein Kinase Receptor Tie-2 (Tie2) (AID 2283225)
Outline: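 Substrate and product were separated by mobility shift and detected by fluorescence after a 1-hour reaction with recombinant Tie2. Chemicals passing a 25 uM single-point screen were titrated to a maximum of 50 uM. Results were normalized to DMSO baseline.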

SMILES | outcome
Nc1c(Cl)c(Cl)nc(C(=O)O)c1Cl | inactive
CC(C)C1(C)N=C(c2ncccc2C(=O)O)NC1=O (configuration not stated) | inactive
OC(c1ccc(Cl)cc1)(c1ccc(Cl)cc1)C(Cl)(Cl)Cl | inactive
CC1(C)C(C=C(Cl)Cl)C1C(=O)OC(C#N)c1cccc(Oc2ccccc2)c1 (configuration not stated) | inactive
Nc1cnn(-c2ccccc2)c(=O)c1Cl | inactive

Molecular target: rabbit Imidazoline 2 Central (I2C), CKB (gene 100009085) (UniProt P00567)
Sequence (P00567 whole entry, looked up): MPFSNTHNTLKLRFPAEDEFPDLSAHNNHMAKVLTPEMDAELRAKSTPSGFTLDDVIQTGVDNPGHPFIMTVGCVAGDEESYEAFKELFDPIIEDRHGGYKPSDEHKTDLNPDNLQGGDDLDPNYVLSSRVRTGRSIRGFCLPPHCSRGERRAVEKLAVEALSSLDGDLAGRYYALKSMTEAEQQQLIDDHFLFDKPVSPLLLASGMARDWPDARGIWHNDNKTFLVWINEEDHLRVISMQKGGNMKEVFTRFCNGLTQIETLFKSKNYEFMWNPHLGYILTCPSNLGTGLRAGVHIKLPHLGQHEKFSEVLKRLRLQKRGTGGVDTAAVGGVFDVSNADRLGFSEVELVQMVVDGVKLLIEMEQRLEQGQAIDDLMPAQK
Assay: NVS_ENZ_rabI2C: NovaScreen (NVS) Enzymatic Assay for rabbit Imidazoline 2 Central (I2C) (AID 2283228)
Outline: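 Rabbit brain membranes, cell-free; readout by filter-based scintillation counting 1.5 hours after dosing, loss of signal vs DMSO. Initial duplicate test at 25 uM, then concentration-response with 50 uM top concentration.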

SMILES | AC50 | outcome
Cn1c(-c2ccccc2)cc(-c2ccccc2)[n+]1C | 12 µM (active) | –
CCN(CC)C(=O)C(C)Oc1cccc2ccccc12 (configuration not stated) | – | inactive
Cc1ccc(N=CN(C)C=Nc2ccc(C)cc2C)c(C)c1 | 1.21 µM (active) | –
CCCN(CC)CC1COC2(CCC(C(C)(C)C)CC2)O1 (configuration not stated) | 13 µM (active) | –

Molecular target: rat Adenylate Cyclase, Forskolin Stimulated, Adcy5 (gene 64532) (UniProt Q04400)
Sequence (Q04400 whole entry, looked up): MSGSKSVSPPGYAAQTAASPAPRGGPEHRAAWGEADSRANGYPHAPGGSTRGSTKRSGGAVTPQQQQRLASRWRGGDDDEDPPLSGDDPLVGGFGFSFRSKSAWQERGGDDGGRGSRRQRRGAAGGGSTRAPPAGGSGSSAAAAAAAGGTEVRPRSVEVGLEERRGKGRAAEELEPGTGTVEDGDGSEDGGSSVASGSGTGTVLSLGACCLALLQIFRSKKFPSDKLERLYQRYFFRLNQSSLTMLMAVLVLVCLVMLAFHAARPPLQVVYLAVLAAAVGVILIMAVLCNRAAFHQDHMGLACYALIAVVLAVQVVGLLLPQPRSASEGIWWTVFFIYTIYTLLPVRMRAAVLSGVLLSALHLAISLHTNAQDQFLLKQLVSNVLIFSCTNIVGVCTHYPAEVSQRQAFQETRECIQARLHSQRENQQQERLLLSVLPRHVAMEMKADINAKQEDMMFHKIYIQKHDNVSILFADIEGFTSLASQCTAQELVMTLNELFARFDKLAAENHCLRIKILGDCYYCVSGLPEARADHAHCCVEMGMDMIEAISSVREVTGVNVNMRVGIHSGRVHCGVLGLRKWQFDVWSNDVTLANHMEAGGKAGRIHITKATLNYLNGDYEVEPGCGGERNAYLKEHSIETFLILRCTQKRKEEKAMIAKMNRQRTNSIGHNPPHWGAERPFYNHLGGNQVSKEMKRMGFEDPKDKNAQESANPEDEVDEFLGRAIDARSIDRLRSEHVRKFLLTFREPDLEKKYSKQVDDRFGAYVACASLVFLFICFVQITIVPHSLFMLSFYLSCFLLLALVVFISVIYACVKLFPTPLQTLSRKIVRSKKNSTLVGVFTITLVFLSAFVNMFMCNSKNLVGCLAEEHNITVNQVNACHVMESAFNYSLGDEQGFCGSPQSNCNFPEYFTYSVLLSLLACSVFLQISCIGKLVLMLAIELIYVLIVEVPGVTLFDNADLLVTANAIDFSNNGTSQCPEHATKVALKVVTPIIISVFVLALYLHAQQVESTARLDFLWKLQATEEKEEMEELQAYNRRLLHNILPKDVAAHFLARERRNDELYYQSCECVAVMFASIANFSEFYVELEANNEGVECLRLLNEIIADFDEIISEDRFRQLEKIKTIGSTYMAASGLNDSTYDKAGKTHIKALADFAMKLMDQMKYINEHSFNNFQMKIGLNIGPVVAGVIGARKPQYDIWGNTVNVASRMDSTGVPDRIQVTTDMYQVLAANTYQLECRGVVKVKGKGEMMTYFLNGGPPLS
Assay: NVS_ENZ_rACFSKBinding: NovaScreen (NVS) Enzymatic Assay for rat Adenylate Cyclase, Forskolin Stimulated (AID 2283232)
Outline: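 Chemicals were first tested at 25 uM in duplicate, then hits run as concentration series with top concentration 50 uM. Enzyme source was rat forebrain membranes; radiometric filter read-out after 1 h, referenced to DMSO.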

SMILES | outcome
COP(=S)(OC)SCn1nnc2ccccc2c1=O | inactive
O=C1C2CC=CCC2C(=O)N1SC(Cl)(Cl)Cl (configuration not stated) | inactive
CO/N=C(/C1=NOCCO1)c1ccccc1Oc1ncnc(Oc2ccccc2Cl)c1F | inactive

Reference: PubChem BioAssay (EPA / NIEHS)
